Screens as filed in PubChem BioAssay.
Most compounds without a hit are left out; they make up all but 7.4% or so of the library.
NPC1 promoter act = NPC1 promoter activation. Huh7 NPC1 promoter luciferase reporter, 24 h. Potency, µM (doses to about 9.22 µM), for inactives: top-dose activation, actives largely listed as activators. hit rate 2.4% among 320,000; note: % of control where 0% means no effect; nearly all actives have a fitted effect of over 60% in size
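Readout is luciferase luminescence, reflecting NPC1 promoter activation in stably transfected Huh7 cells after 24 h compound exposure at 37 °C in reduced-serum medium with 10% FBS.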
ELG1 genotox = inducers of genotoxicity in HEK293T ELG1-luciferase cells. HEK293T ELG1-luciferase reporter, luminescence, 16 h. Potency, µM (doses to about 46 µM), for the others: top-dose activity change, positive = activation, usual class: activators. hit rate 1.3% among 330,000. AID 504466; note: % of control where 0% means no effect; nearly all actives have a fitted effect of over 60% in size
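HEK293T cells expressing luciferase-tagged ELG1 were treated with compound or DMSO for 16 hr at 37°C. Luciferase activity was then read after 30 min with ONE-Glo at room temperature; rising signal flags genetic stress.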
p53 reactivation = re-activators of mutant p53; H1299 p53-A138V BP100-luciferase reporter, luminescence, 24 h; Potency, µM (highest dose often 92.2 µM), inactives show top-dose activity change, positive = activation, usual class: activators; hit rate 0.063% among 320,000; note: % of control where 0% means no effect; nearly all actives have a fitted effect of over 45% in size
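H1299 (p53-null), stable ts p53-A138V + BP100-Luc; 1000 cells/well, Opti-MEM/10% FBS; cpd 4 pt, 1:5; 24 h, 37 deg C, 5% CO2; detection reagent 10 min RT; luminescence.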
Rab9 prom act = Rab9 promoter activation | Huh7 Rab9 promoter-luciferase reporter, luminescence, 24 h | Potency, µM (series often up to 9.22 µM), for inactives: at the highest dose activation, negative = inhibition, most hits filed as activators | hit rate 2.8% among 320,000 | AID 485297; note: % of control where 0% means no effect; nearly all actives have a fitted effect of over 60% in size
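Steps: seed 1500 Huh7 Rab9-luc cells per well, rest 2 h at 37 °C; add compound in DMSO; incubate 24 h; add luciferase reagent, 10 min ambient; read luminescence.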
SMN2 splice up = increases expression of the SMN2 splice variant; HEK293 SMN2-luciferase splicing reporter, luminescence, 30-36 h; Potency, µM (top dose mostly 46.1 µM), without a hit: at the top dose activity change, positive = activation, usual class: activators; hit rate 2.8% among 210,000; AID 1458; note: % of control where 0% means no effect; nearly all actives have a fitted effect of over 55% in size
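HEK293 cells carry an SMN2 […]–luciferase reporter in which exon 7 inclusion puts luciferase in frame. Cells were plated 10-12 h before compound addition, then incubated 30-36 h at 37C. ONE-Glo luminescence was read; sodium butyrate at 4.5 mM final served as control.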
FLuc counter = counter-screen for miR-21 project: firefly luciferase inhibitors or activators; purified FLuc, Km substrates, luminescence inhibition; hit rate 6.9% among 360,000; P08659; AID 588342; Potency, µM (highest dose often 57.5 µM), for inactives: at the highest dose activity change, negative = inhibition, hits mostly inhibitors;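 note: plate controls were vehicle for no effect and reference inhibitor for full effect; nearly all actives have a fitted effect of over 55% in size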
Target sequence (P08659 whole entry, looked up): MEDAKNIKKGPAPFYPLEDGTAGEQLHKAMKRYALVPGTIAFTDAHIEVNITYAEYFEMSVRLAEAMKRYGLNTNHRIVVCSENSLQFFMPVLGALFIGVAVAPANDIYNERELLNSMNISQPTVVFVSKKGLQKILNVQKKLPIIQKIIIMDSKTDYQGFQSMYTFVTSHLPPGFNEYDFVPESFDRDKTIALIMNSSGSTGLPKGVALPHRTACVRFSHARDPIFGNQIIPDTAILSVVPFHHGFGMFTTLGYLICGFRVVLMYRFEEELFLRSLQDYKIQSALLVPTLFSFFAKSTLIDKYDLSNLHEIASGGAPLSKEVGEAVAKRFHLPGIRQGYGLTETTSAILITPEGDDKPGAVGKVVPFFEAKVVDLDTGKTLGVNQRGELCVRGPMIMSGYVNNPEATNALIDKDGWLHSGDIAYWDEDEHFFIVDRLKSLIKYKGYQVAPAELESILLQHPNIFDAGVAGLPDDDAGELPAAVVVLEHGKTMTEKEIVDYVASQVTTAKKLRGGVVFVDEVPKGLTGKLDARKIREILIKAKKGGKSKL
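Purified P. pyralis luciferase (10nM final) with 10uM D-luciferin and 10uM ATP (Km levels) in 50mM Tris acetate pH 7.5, 10mM Mg acetate, 0.01% Tween-20, 0.05% BSA; qHTS 6-point titration, ~60 µM downward; luminescence read.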
Starred values were filed as active, the others as inactive; ? = inconclusive; nt = no result given; [ ] = dose if it differs, or a comment. Calls come from the whole dose curve; as a rule, active = well fitted curve in the direction sought with a large enough effect; inconclusive = small, poorly fitted or top-dose-only effect, or another doubt; inactive = no such curve, though single readings can be large; an effect the other way counts as inactive or inconclusive. Potency is the fitted concentration of half-maximal effect.

SMILES | NPC1 promoter act | ELG1 genotox | p53 reactivation | Rab9 prom act | SMN2 splice up | FLuc counter
COC(=O)c1sccc1NC(=O)Nc1cccc([N+](=O)[O-])c1 | -2% | 7% | 25% | 12% | nt | 6.7µM*
COC(=O)c1cccc(C23CC4(C2)[C@H](CN(CC2CCCCC2)[C@@H]4c2ccccc2)C3c2ccc(C(F)(F)F)cc2)c1 (some centres undefined) | nt | nt | nt | nt | -25% | nt
N#C/C(=C\c1cccs1)C(=O)N1CCOCC1 | -4% | 0% | 0% | -7% | nt | 4%
O=C(Nc1ccccc1C(=O)O)c1ccccc1 | 2% | 17% | 11% | -3% | 12% | ?
CC(=O)c1ccc(NC(=O)CSc2ccc(-c3ccc4c(c3)OCO4)nn2)cc1 | 23% | 8% | 2% | ? | 8% | ?
O=C(NCc1ccc(OC(F)(F)F)cc1)C1CCC(=O)N(C2CC2)C1 (centres undefined) | 1% | 0% | nt | 1% | nt | 3%
CN(CC(=O)NCCCN1CCOCC1)S(=O)(=O)c1ccc(Cl)cc1 | nt | 3% | -5% | nt | nt | nt
Cc1cc(C)n(C(=O)/C=C/c2cccs2)n1 | -10% | 4% | 11% | -4% | nt | 17µM*
COc1cc2c(cc1OC)C(COc1cc(C)cc(C)c1)N(C(=O)c1ccc(S(=O)(=O)N3CCCC3)cc1)CC2 (centres undefined) | nt | nt | nt | nt | nt | 0%
O=C(Nc1ccc(N2CCCC2)cc1)c1cc2ccccc2o1 | 3.5µM* | ? | nt | 2µM* | nt | 3µM*
COc1ccccc1CN1CCC2(CC1)CCN(C(=O)c1cc(C(F)(F)F)cc(C(F)(F)F)c1)CC2 | nt | nt | nt | nt | -35% | nt
CCOc1ccc(N2Cc3ccccc3C2)cc1 | ? | 23µM* | 20% | 3.5µM* | ? | 12µM*
O=C(Nc1ccccc1Cl)c1ccc(-c2ccccn2)s1 | 2µM* | ? | 11% | 1.4µM* | nt | 3.4µM*
C(=N\Nc1nccc(-c2cccnc2)n1)/c1ccccc1 | 1.8µM* | 12% | 10% | 1.3µM* | nt | 4.8µM*
CCC(=O)c1ccc(N2CCC(C)CC2)c(F)c1 | 8% | 13% | 7% | 29% | nt | 21µM*
CC(C)(C)C1CCc2c(C(=O)NNC(=O)CCC(=O)O)csc2C1 (centres undefined) | -2% | 1% | 3% | 1% | -1% | 27µM*
Fc1cccc(Nc2ncnc3sccc23)c1 | 0% | 0% | 8% | ? | nt | -18%
Cc1cc(C)c(NC(=O)Nc2ccc3c(c2)OCO3)c(C)c1 | 17% | ? | 23% | 26% | nt | ?
O=C(O)c1cccc(NC(=O)c2cn(-c3ccccc3)nc2-c2cc3ccccc3o2)c1 | 3% | 9% | ? | 9% | 21% | 4.3µM*
Cc1cc(C)nc(SCc2nc3ncccn3c2Br)n1 | 5% | 3% | -27% | 5% | -16% | 0%
COc1ccc(NC(=O)CSc2nnc(-c3nonc3NC(C)=O)n2C)cc1Cl | nt | nt | nt | nt | nt | -6%
CN(Cc1ccccc1)Cc1c(F)cccc1F | -2% | -5% | 3% | -4% | 1.4µM* | 15%
Cc1ccc(C(=O)CN2C(=O)c3ccccc3S2(=O)=O)cc1 | -37% | -6% | -12% | -40% | nt | ?
Cc1cc(/C=N\NC(=O)COc2cccc3cccnc23)c(C)n1-c1ccccc1 | -1% | 1% | 12% | -6% | nt | 1.3µM*
CN1CCN(c2ccc(-c3ccc4ccccc4n3)cc2)CC1 | -34% | -16% | -9% | -39% | -65% | 0.12µM*
SMILES | NPC1 promoter act | ELG1 genotox | p53 reactivation | Rab9 prom act | SMN2 splice up | FLuc counter
COc1ccc(-c2nc(CCl)cs2)cc1OC | -2% | 22% | 4% | 12% | -5% | ?
COCCNC(=O)C1CCCN(S(=O)(=O)c2ccc3c(ccn3C)c2)C1 (centres undefined) | nt | nt | nt | nt | nt | 0%
Cc1cc(C)cc(OCC(=O)Nc2ccc(-c3nc4ccccc4o3)cc2)c1 | nt | nt | nt | nt | 6.3µM* | 3%
COc1ccccc1OCCNC(=O)Nc1ccc(Br)cc1 | 0% | -3% | -3% | -2% | 10% | 2%
CNC[C@H]1Oc2ccc(NC(=O)Cc3cn(C)c4ccccc34)cc2CC(=O)N([C@@H](C)CO)C[C@H]1C | nt | -1% | 1% | nt | nt | nt
CN(C)S(=O)(=O)c1ccc(C(=O)NCCSc2ccccc2)cc1 | ? | 10µM* | 28% | ? | 18% | ?
CCOC(=O)CSc1ccc(-c2nc3ccccc3[nH]2)cn1 | -1% | 0% | 1% | -2% | nt | 12µM*
CCc1ccccc1NC(=O)N1CCN(c2nnc(C)c3c(C)n(-c4ccccc4)nc23)CC1 | nt | nt | nt | nt | nt | -13%
O=C(COc1ccccc1)NCCSc1ccccc1 | ? | 21µM* | ? | 12% | 21% | 27µM*
CCCOc1ccc(OCCSc2nnc(N)s2)cc1 | ? | 13µM* | 13% | ? | ? | 4.8µM*
O=Nc1c(-c2c(O)[nH]c3cc(Br)ccc23)[nH]c2ccccc12 | 2.9µM* | ? | nt | 3.7µM* | 16µM* | 9.5µM*
COC(=O)CCCC1=CC2=C(c3ccccc3)C(=O)C(C)(OC(=O)C3CCCC3)C(=O)C2=CO1 (centres undefined) | nt | nt | nt | nt | -6% | nt
COc1ccc(C(=O)c2cn(Cc3ccccc3F)c3ccc(F)cc3c2=O)cc1 | nt | nt | nt | nt | -2% | -6%
CCn1c(/C=C/c2ccccc2Cl)nc2ccccc2c1=O | 21% | 6% | 11% | 22% | nt | 27µM*
Cc1ccn2c(Nc3ccc4c(c3)OCO4)c(-c3ccc(C)o3)nc2c1 | nt | nt | nt | nt | 1% | 24µM*
NCCc1nnc(SCC(=O)Nc2cccc(Cl)c2)o1 | 0% | 0% | 5% | 3% | nt | 3%
CC(C)c1ccc(NS(=O)(=O)c2ccc3nc(-c4ccccc4)[nH]c3c2)cc1 | nt | nt | nt | nt | -25% | 5%
COc1ccc(OCC(=O)O/N=C(\N)Cc2cccs2)cc1 | 6% | 5% | ? | 3% | -7%[1.84 µM] | ?
CCOc1ccc(-c2ccc(/C=C3/C(=N)N4C=CSC4=NC3=O)o2)c([N+](=O)[O-])c1 | 0% | ? | -19% | -6% | -9% | 2%
O=C(CSc1nnc(-c2ccc(C(F)(F)F)cn2)o1)Nc1cccc(Cl)c1 | 3.2µM* | ? | 4% | ? | nt | nt
COc1ccc2cc(-c3cc(C(=O)OCC(=O)Nc4c(C)n(C)n(-c5ccccc5)c4=O)c4ccccc4n3)ccc2c1 | ? | 2% | nt | ? | 2µM* | 0.13µM*
O=C(Nc1cc(Cl)cc(Cl)c1)c1ccc(F)c(S(=O)(=O)NC2CCCCC2)c1 | nt | nt | nt | nt | nt | 2%
Cc1ccc(OCCC(=O)OCC(=O)Nc2ccc(C)cc2Cl)cc1 | 0% | 0% | 0% | 14% | nt | 1%
CC(=O)c1ccc(NC(=O)CCc2c(C)nn(-c3ccc(N4CCCCC4)nn3)c2C)cc1 | nt | nt | nt | nt | nt | 8.5µM*
C/C=C\C=C/C(=O)Nc1cccc(C2=NOC3(C2)C[C@@H](C(N)=O)N(C(=O)CCCCC)C3)c1 (some centres undefined) | -39% | 2% | -4% | -5% | nt | 13µM*
